Counter-ions that a name gives are not always drawn.
Experiments:
Settings in all cases: incubation time: 27 h, anaerobic, 37 °C;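 for the amine columns active = adjusted P below 0.05 in both replicates with a change the same way and a mean fold change under 0.8 or over 1.25; inactive = the rest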
[1] = system: Clostridium sporogenes DSM 1664; assay: growth (OD595) fold change vs plate DMSO controls (fold change (ratio)); higher = more growth
How it was run: (§1)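 Anaerobic 27 h, 37 °C mGAM 96-well cultures were shaken, then read for absorbance at 595 nm. Values were blank-subtracted and corrected for compound background using 20 µM compound solutions in water. A calibration factor of 5 converted them to OD. Growth is the fold change versus the median of plate DMSO controls. Fold changes above 1.5 were set to NA, and values are the mean of 2 biological replicates.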

Escherichia coli IAI1 [2] = assay: as above
How it was run: as §1

[3] = system: Klebsiella aerogenes DSM 30053; assay: as above
How it was run: as §1

[4] = system: Ruminococcus gnavus DSM 108212; assay: as above
How it was run: as §1

[5] = system: Klebsiella aerogenes DSM 30053; assay: fold change of Histamine concentration vs plate DMSO controls (fold change (ratio)); higher = more amine produced, active = hit call of the paper (significant change in both replicates, either direction)
How it was run: (§2)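 Amine values are fold changes relative to DMSO-only wells on the same plate. They derive from 27 h, 37 °C anaerobic mGAM cultures of four gut bacterial strains in 80 µL wells, dosed at 20 µM final, or 50 µM final for sweeteners. Extraction of the whole culture, LC–triple-quadrupole MS in dynamic MRM mode, external calibration curves and within-batch drift correction were used, with 2 biological replicates averaged.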

[6] = system: Clostridium sporogenes DSM 1664; assay: fold change of Tryptamine concentration vs plate DMSO controls (fold change (ratio)); higher = more amine produced, active = hit call of the paper (significant change in both replicates, either direction)
How it was run: as §2

[7] = system: Ruminococcus gnavus DSM 108212; assay: as above
How it was run: as §2

Escherichia coli IAI1 [8] = assay: fold change of Putrescine concentration vs plate DMSO controls (fold change (ratio)); higher = more amine produced, active = hit call of the paper (significant change in both replicates, either direction)
How it was run: as §2

[9] = system: Klebsiella aerogenes DSM 30053; assay: as above
How it was run: as §2

Escherichia coli IAI1 [10] = assay: fold change of Cadaverine concentration vs plate DMSO controls (fold change (ratio)); higher = more amine produced, active = hit call of the paper (significant change in both replicates, either direction)
How it was run: as §2

[11] = system: Klebsiella aerogenes DSM 30053; assay: as above
How it was run: as §2

[12] = system: Ruminococcus gnavus DSM 108212; assay: fold change of 2-Phenylethylamine concentration vs plate DMSO controls (fold change (ratio)); higher = more amine produced, active = hit call of the paper (significant change in both replicates, either direction)
How it was run: as §2

SMILES	growth [1]	growth (Escherichia coli IAI1 [2])	growth [3]	growth [4]	fold change of Histamine concentration [5]	fold change of Tryptamine concentration [6]	fold change of Tryptamine concentration [7]	fold change of Putrescine concentration (Escherichia coli IAI1 [8])	fold change of Putrescine concentration [9]	fold change of Cadaverine concentration (Escherichia coli IAI1 [10])	fold change of Cadaverine concentration [11]	fold change of 2-Phenylethylamine concentration [12]
COc1ccnc(C[S+]([O-])c2nc3cc(OC(F)F)ccc3[nH]2)c1OC (centres undefined) [Pantoprazole sodium] (20 µM)	1.18	1.22	1	0.958	0.936 (inactive)	1.05 (inactive)	1.05 (inactive)	1.25 (inactive)	1.01 (inactive)	0.98 (inactive)	1.02 (inactive)	1.07 (inactive)
CC(=O)/N=c1/sc(S(N)(=O)=O)nn1C [Methazolamide] (20 µM)	1.08	1.07	1.01	0.848	0.962 (inactive)	1.02 (inactive)	1.07 (inactive)	0.979 (inactive)	0.981 (inactive)	0.958 (inactive)	0.996 (inactive)	1.12 (inactive)
CCCC(=O)OCOC(=O)C1=C(C)NC(C)=C(C(=O)OC)C1c1cccc(Cl)c1Cl (centres undefined) [Clevidipine] (20 µM)	0.828	1.03	1.01	1.22	1.01 (inactive)	0.829 (inactive)	0.902 (inactive)	1.04 (inactive)	1.01 (inactive)	0.985 (inactive)	0.998 (inactive)	0.928 (inactive)
COCCOC(=O)C1=C(C)NC(C)=C(C(=O)OC/C=C/c2ccccc2)C1c1cccc([N+](=O)[O-])c1 (centres undefined) [Cilnidipine] (20 µM)	1.19	0.996	1.16	0.973	0.989 (inactive)	0.918 (inactive)	0.945 (inactive)	1 (inactive)	1.01 (inactive)	0.982 (inactive)	1.03 (inactive)	0.905 (inactive)
NC(N)=Nc1nc(CSCC/C(N)=N/S(N)(=O)=O)cs1 [Famotidine] (20 µM)	0.878	0.928	0.855	0.824	1.04 (inactive)	1.02 (inactive)	1.03 (inactive)	1.03 (inactive)	0.999 (inactive)	0.975 (inactive)	0.99 (inactive)	1.07 (inactive)
CCCCCCCC/C=C\CCCCCCCCCCCC(=O)O [Erucic acid] (20 µM)	0.975	1	1.04	1.06	1.02 (inactive)	1.1 (inactive)	0.851 (inactive)	0.981 (inactive)	1.01 (inactive)	1.06 (inactive)	0.99 (inactive)	0.86 (inactive)
CCCCC(CC)CN1CN(CC(CC)CCCC)CC(C)(N)C1 (centres undefined) [Hexetidine] (20 µM)	1.05	1.07	1.11	1.45	0.978 (inactive)	1.23 (inactive)	0.898 (inactive)	1.05 (inactive)	0.987 (inactive)	1.04 (inactive)	1.01 (inactive)	1.05 (inactive)
O=C(Nc1ccc([N+](=O)[O-])cc1Cl)c1cc(Cl)ccc1O [Niclosamide] (20 µM)	0.924	1.12	1.1	0.78	0.97 (inactive)	1.02 (inactive)	0.887 (inactive)	1.22 (inactive)	1.03 (inactive)	1.31 (active)	0.992 (inactive)	0.934 (inactive)
C[C@]12CC[C@@H]3c4ccc(OS(=O)(=O)O)cc4CC[C@H]3[C@@H]1CCC2=O [Estropipate piperazine salt] (20 µM)	1.04	1.01	1.01	1.21	0.996 (inactive)	0.974 (inactive)	0.96 (inactive)	1.04 (inactive)	0.985 (inactive)	0.947 (inactive)	0.993 (inactive)	0.89 (inactive)
Cc1cc(C2CCCCC2)n(O)c(=O)c1 [Ciclopirox ethanolamine] (20 µM)	0.962	1.05	1.06	1.13	0.978 (inactive)	1.04 (inactive)	1.02 (inactive)	1.06 (inactive)	0.994 (inactive)	1 (inactive)	1 (inactive)	0.976 (inactive)
CC1(C)NC(=O)N(c2ccc([N+](=O)[O-])c(C(F)(F)F)c2)C1=O [Nilutamide] (20 µM)	0.998	1.02	0.999	0.98	1.05 (inactive)	0.955 (inactive)	0.957 (inactive)	1.1 (inactive)	1.01 (inactive)	0.987 (inactive)	0.995 (inactive)	0.981 (inactive)
OC(CCN1CCCC1)(c1ccccc1)C1CCCCC1 (centres undefined) [Procyclidine hydrochloride] (20 µM)	0.903	1.05	1.02	0.966	0.947 (inactive)	0.959 (inactive)	0.894 (inactive)	1.13 (inactive)	1.08 (inactive)	0.831 (inactive)	1.04 (inactive)	0.912 (inactive)

— the supplement of paper PMC12494721
